Values without a mark were called inactive. Records with an inconclusive call do not appear. Active and inactive are the calls of the source. The call rests on the fitted dose curve; in most records, active means well fitted curve in the direction sought with a large enough effect in the repeat runs; inconclusive means weak or mixed curves; inactive means no such curve, though single readings can be large; an effect the other way counts as inactive or inconclusive.

A short description of assay [1]: qHTS RealTime-Glo MT Cell Viability Assay in HEK293 cells - 0 hour (AID 1224880). Further: top concentration of the series differs between compounds; nearly all actives have a fitted effect of over 45% in size. In outline: (§1)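 Viable HEK293 cells reduce a cell-permeant prosubstrate; the product diffuses out and is consumed by NanoLuc in the medium to give light. Compounds went in after a 5 h incubation and plates were read over the treatment course.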
For orientation: qHTS replaces the single test concentration by a dilution series.

The nature of assay [2]: A CellTox Green Cytotoxicity Assay to monitor cytotoxicity in HEK293 cells - 32 hour (AID 1224881). Further: nearly all actives have a fitted effect of over 40% in size. In outline:
(§2)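 Fluorescence intensity, read at 0, 8, 16, 24, 32 and 40 h of compound treatment, reflected dye binding to DNA of dead HEK293 cells; compounds (23 nL, DMSO) were added 5 h after plating cells with reagent.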

A short description of assay [3]: A CellTox Green Cytotoxicity Assay to monitor cytotoxicity in HepG2 cells - 0 hour (AID 1224882). Further: nearly all actives have a fitted effect of over 35% in size. In outline:
(§3)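 Using 1536-well format, dye-containing HepG2 suspension was seeded, allowed 5 h at 37 C/5% CO2, dosed by pintool with compounds, positive and negative controls, and imaged for fluorescence across 40 h.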

Assay [4] in a line: A CellTox Green Cytotoxicity Assay to monitor cytotoxicity in HepG2 cells - 32 hour (AID 1224883). Further: nearly all actives have a fitted effect of over 50% in size. The method in brief:
as §3

Assay [5] in a line: A CellTox Green Cytotoxicity Assay to monitor cytotoxicity in HEK293 cells - 8 hour (AID 1224884). Further: nearly all actives have a fitted effect of over 35% in size. In outline: as §2
A short description of assay [6]: qHTS RealTime-Glo MT Cell Viability Assay in HepG2 cells - 16 hour (AID 1224885). Further: nearly all actives have a fitted effect of over 50% in size. The method in brief:
(§4)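 Real-time, nonlytic viability: 600 HepG2 cells/well mixed with NanoLuc enzyme plus prosubstrate; 5 h settle, compound (DMSO) added by pintool; luminescence monitored over 40 h at 37 C.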

Assay [7] in a line: qHTS RealTime-Glo MT Cell Viability Assay in HEK293 cells - 24 hour (AID 1224886). Further: nearly all actives have a fitted effect of over 50% in size. Further: potency means the concentration at half of the fitted maximal effect. On activity change, negative = cytotoxicity: top concentration of the series differs between compounds. The method in brief:
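Cells + reagent dispensed (600 cells/well, HEK293) → 5 h at 37 C/5% CO2 → 23 nL compound in DMSO pinned → 40 h at 37 C → luminescence read at 0, 8, 16, 24, 32, 40 h.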

The nature of assay [8]: A CellTox Green Cytotoxicity Assay to monitor cytotoxicity in HEK293 cells - 16 hour (AID 1224888). Further: nearly all actives have a fitted effect of over 35% in size. The method in brief: as §2
Assay [9] is described as follows: qHTS RealTime-Glo MT Cell Viability Assay in HepG2 cells - 0 hour (AID 1224889). Further: nearly all actives have a fitted effect of over 50% in size. In outline: as §4
The nature of assay [10]: A CellTox Green Cytotoxicity Assay to monitor cytotoxicity in HepG2 cells - 8 hour (AID 1224890). Further: nearly all actives have a fitted effect of over 45% in size. In outline:
as §3

A short description of assay [11]: qHTS assay to identify small molecule antagonists of the estrogen receptor alpha (ER-alpha) signaling pathway using the BG1 cell line in the presence of 0.1 nM 17-beta-estradiol - cell viability counter screen (AID 1259241). Further: nearly all actives have a fitted effect of over 40% in size. In outline: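 Estradiol-stimulated (0.1 nM) VM7Luc4E2 cells exposed to compounds 22 hr; viability measured by fluorescence of cleaved CellTiter-Fluor substrate after 30 min.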

A short description of assay [12]: qHTS assay to identify small molecule antagonists of the androgen receptor (AR) signaling pathway using the MDA cell line in the presence of 0.5 nM R1881 - cell viability counter screen (AID 1259242). Further: nearly all actives have a fitted effect of over 45% in size. The method in brief:
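Viability of MDA-kb2 cells was multiplexed with the luciferase AR readout; after 16 hr with compounds and R1881 at 0.5 nM final, CellTiter-Fluor fluorescence was recorded.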

Assay [13] is described as follows: qHTS assay to identify small molecule HDAC inhibitors (AID 1259364).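 Further: wild-type HCT-116 cells with endogenous class I/II HDAC activity; top concentration of the series differs between compounds; nearly all actives have a fitted effect of over 45% in size.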 In outline:
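Read-out: luminescence of HDAC-Glo I/II reagent, 30 min RT, reflecting class I/II deacetylase activity in whole HCT-116 cells pre-exposed 2 h to DMSO-dissolved compounds.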

Assay [14] is described as follows: qHTS assay to identify small molecule HDAC inhibitors - cell viability counter screen (AID 1259365). In outline: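 After overnight seeding at 1,500 cells per well, wild-type HCT-116 cultures took up compounds in DMSO for 2hr at 37 C. Viable cell content came from luminescence with CellTiter-Glo.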
The nature of assay [15]: qHTS assay to identify small molecule agonists of the sonic hedgehog signaling (Shh) pathway - cell viability counter screen (AID 1259366). Further: nearly all actives have a fitted effect of over 50% in size. In outline: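 Same-well cytotoxicity read. Gli1-Luc reporter 3T3 cells; compounds 24hr, 37C/5% CO2; CellTiter-Fluor fluorescence.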
A short description of assay [16]: qHTS assay to identify small molecule antagonists of the sonic hedgehog signaling (Shh) pathway - cell viability counter screen (AID 1259367). Further: nearly all actives have a fitted effect of over 55% in size. The method in brief: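 Seed 3T3 Gli1-Luc cells at 2,000 per well; incubate 4 hr; add compound in DMSO, then conditioned medium; incubate at 37C with 5% CO2; add CellTiter-Fluor after 23 hr; read fluorescence 1 hr later.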

Assay [17] deals with Estrogen receptor (Homo sapiens) (UniProt P03372). Briefly: qHTS assay to identify small molecule antagonists of the estrogen receptor alpha (ER-alpha) signaling pathway using the BG1 cell line in the presence of 0.1 nM 17-beta-estradiol (AID 1259244). Further: nearly all actives have a fitted effect of over 50% in size. In outline:
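Estradiol at 0.1 nM (final) stimulates the endogenous ER-alpha of VM7Luc4E2 cells carrying an ERE-driven luciferase; compounds are co-incubated 22 h at 37C and luciferase output quantified by luminescence.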

The nature of assay [18]: qHTS RealTime-Glo MT Cell Viability Assay in HEK293 cells - 8 hour (AID 1224887). The method in brief: as §1
On the % scale 0 is the no-effect control and ±100 the full control effect.

Sequence of Estrogen receptor (Homo sapiens) (P03372 whole entry, looked up): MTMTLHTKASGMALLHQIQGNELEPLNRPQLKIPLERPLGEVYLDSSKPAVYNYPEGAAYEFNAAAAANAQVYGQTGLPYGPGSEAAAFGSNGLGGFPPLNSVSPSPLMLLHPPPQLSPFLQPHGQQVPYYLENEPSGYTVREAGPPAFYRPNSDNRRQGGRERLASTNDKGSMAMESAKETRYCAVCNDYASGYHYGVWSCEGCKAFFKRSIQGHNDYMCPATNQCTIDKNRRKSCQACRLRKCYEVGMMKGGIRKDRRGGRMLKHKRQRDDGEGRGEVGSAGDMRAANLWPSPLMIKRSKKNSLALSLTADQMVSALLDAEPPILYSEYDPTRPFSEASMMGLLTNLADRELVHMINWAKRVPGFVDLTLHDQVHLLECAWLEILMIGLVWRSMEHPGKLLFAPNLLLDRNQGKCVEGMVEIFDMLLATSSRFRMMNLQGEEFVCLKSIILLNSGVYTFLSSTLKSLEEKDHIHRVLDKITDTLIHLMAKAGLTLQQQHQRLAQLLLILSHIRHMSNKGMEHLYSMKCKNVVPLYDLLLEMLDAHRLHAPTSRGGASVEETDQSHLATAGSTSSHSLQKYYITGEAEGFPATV

`CCCCCCCCCCCCCOC(=O)CCSCCC(=O)OCCCCCCCCCCCCC`: the activity change, negative = cytotoxicity was -5.28% [at 15.8 µM] in [1]; -2.9% [at 15.8 µM] in [7]; -15% [at 15.8 µM] in assay [9]; 6.24% [at 19 µM] in assay [11]; 6.04% [at 19 µM] in assay [14]. For the same compound, the cytotoxicity increase in [2] is 13.9% [at 15.8 µM]; in assay [4], -0.352% [at 15.8 µM]; in assay [5] it was 12.5% [at 15.8 µM]; in assay [10], 4.96% [at 15.8 µM]. In assay [3], the cytotoxicity is 4.63% [at 15.8 µM]. The activity change, negative = cytotoxic in assay [6] was -6.5% [at 15.8 µM]. In assay [8], the activity change is 17.2% [at 15.8 µM, stronger effect = higher value]. In addition, the viability change, negative = cytotoxic in assay [12] was 3.47% [at 19 µM]; in [15], 2.43% [at 19 µM]; in assay [16], -3.37% [at 19 µM]. For the same compound, the activity change, negative = inhibition in assay [13] was 3.35% [at 19 µM].
Regarding `CCOC(=O)C(C)O` (configuration not stated), the Potency entry in [1], in assay [2], in assay [3], in [4], in [5] and in assay [6] was “inactive” each time. The Potency result in assay [7], in assay [8], in [9], in assay [10], in assay [11] and in assay [12] was “inactive” each time. Moreover, the Potency entry in [17], in [13], in assay [14], in assay [15] and in [16] was “inactive” in each case.
On to `CCCCCC`, for which the Potency entry in [1], in assay [2], in assay [3], in assay [4], in assay [5] and in assay [6] was “inactive” each time. In addition, the Potency entry in assay [7], in assay [8], in [9], in [10], in [11] and in assay [12] was “inactive” in each case. Further, the Potency result in [13], in assay [14], in assay [15] and in assay [16] was “inactive” in each case.
As for `CC1CCc2nccnc21` (configuration not stated), the Potency result in assay [1], in assay [2], in assay [3], in [4], in assay [5] and in [6] was “inactive” in each case. Further, the Potency result in assay [18], in assay [8], in assay [10], in assay [11], in [12] and in assay [17] was “inactive” each time. For the same compound, the Potency result in [13], in [14], in assay [15] and in assay [16] was “inactive” throughout.
In the case of `O=C(CCS)OCC(COC(=O)CCS)(COC(=O)CCS)COC(=O)CCS`, the Potency result in [1], in assay [2], in [3], in assay [4], in assay [5] and in assay [6] was “inactive” throughout. Moreover, the Potency entry in assay [8], in assay [9], in assay [10], in assay [11], in assay [12] and in assay [17] was “inactive” in each case. The Potency entry in assay [13], in assay [14], in [15] and in assay [16] was “inactive” throughout.
Consider `CC(C)C(O)C(C)(C)CO` (configuration not stated), for which the Potency entry in assay [1], in [2], in assay [3], in [4], in [5] and in [6] was “inactive” each time. For the same compound, the Potency result in assay [8], in [9], in assay [10], in assay [11], in assay [12] and in [13] was “inactive” throughout. Also, the Potency entry in [14], in [15] and in assay [16] was “inactive” throughout. Besides, the Potency in assay [7] was 801 nM (active).
Turning to `O=C1OC[C@H](Cc2cccc(O)c2)[C@H]1Cc1cccc(O)c1`, the Potency result in assay [1], in assay [2], in assay [3], in [4], in assay [5] and in assay [6] was “inactive” throughout. The Potency result in assay [7], in assay [8], in assay [9], in assay [10], in [11] and in assay [12] was “inactive” in each case. Moreover, the Potency result in [13], in [14] and in assay [15] was “inactive” each time.

For the origin of these results see PubChem BioAssay (Tox21).
